Only a selection was taken, and hits are over-represented in it overall.
Chlamy TAG = inducers of triacylglycerol accumulation in Chlamydomonas reinhardtii algae. AID 1159537. Chlamydomonas reinhardtii TAG, Nile Red fluorescence, 72 h. actives 0.84% (n = 44,000). calls only at 10 µM (by protocol); call rule not given here;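 further: hits raise Nile Red signal meaning more stored TAG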
Each line names hits and unclear results; the compound was inactive in the other large screens.

Cc1ccc(OCCCCN2CCOCC2)cc1	Chlamy TAG active
O=[N+]([O-])c1ccc(-c2noc(COc3ccccc3Cl)n2)cc1	none
COc1ccc(S(=O)(=O)N(CC(=O)Nc2cccc(F)c2)c2ccccc2)cc1	none
CCCOc1ccc(C(=O)Nc2cccc(-c3nc4ncccc4o3)c2)cc1	none
O=C(NCCc1ccccc1)C1CCN(Cc2ccccc2Cl)CC1	none
Cc1ccc(Cl)cc1NC(=O)C1CC=CCC1C(=O)O (stereo unspecified)	none
Cc1cc(I)ccc1NC(=O)C1C2CCC(C2)C1C(=O)O (stereo unspecified)	none
C=CCn1c(SCC(=O)c2cc(OC)c(OC)c(OC)c2)nc2sc3c(c2c1=O)CCC3	none
O=C(C1CCN(CC2CCCCC2)CC1)N1CCN(c2ccccc2F)CC1	Chlamy TAG active
O=C(Nc1ccc(NC(=O)c2ccccc2Br)cc1)c1ccc(Cl)cc1Cl	none
Cc1cc(=O)[nH]c(N2CCOCC2)n1	none
Cc1ccc(OCCCCN2CCCC2)cc1C	Chlamy TAG active
Cc1ccc(N(C(=O)COc2ccc(Br)cc2)C2C=CS(=O)(=O)C2)cc1 (stereo unspecified)	none
O=C1C(=O)c2ccccc2C(O)=C1CC(=O)c1ccccc1	none
CCOc1cc(C(=O)Nc2cc(-c3nc4ncccc4o3)ccc2C)cc(OCC)c1OCC	none
O=[N+]([O-])c1ccccc1OCCCNCc1ccco1	none
COc1ccc(C(O)=C2C(=O)C(=O)N(CCN3CCOCC3)C2c2ccccc2F)cc1 (stereo unspecified)	none
Cc1c(C)c(C)c(C(=O)Nc2c(Cl)cccc2Cl)c(C)c1C	none
O=[N+]([O-])c1ccc(N2CCN(Cc3ccccc3)CC2)nc1	none
COc1cc(Cl)c(C)cc1NC(=O)c1ccncc1	none
COc1cc(OC)c(OC)cc1CN1CCC(N2CCN(c3ccccc3OC)CC2)CC1	none
CC(C)(C)c1ccc(OCC(O)CN2CCN(CCO)CC2)cc1 (stereo unspecified)	Chlamy TAG active
Fc1ccccc1OCCN1CCOCC1	none
C=CCN1C(=O)C(O)=C(C(C)=O)C1c1ccc(OC)cc1 (stereo unspecified)	none
O=C(Nc1cccnc1)c1ccc(-c2ccc(Cl)cc2)o1	none
O=C(Nc1cccc([N+](=O)[O-])c1)c1ccccc1Cl	none
Cc1ccccc1NC(=O)c1c(-c2c(F)cccc2Cl)noc1C	none
CC(C)(C)C(=O)NCCC12CC3CC(CC(C3)C1)C2	none
Cc1ccc(NC(=O)c2ccccc2[N+](=O)[O-])cc1F	none
COc1ccccc1Cn1c(C(C)O)nc2ccccc21 (stereo unspecified)	Chlamy TAG active
COc1ccc(NC2=C(N(C)C)C(=O)c3ccccc3C2=O)cc1	none
N#C/C(=C\c1ccc(OCc2c(F)cccc2Cl)cc1)c1nn(CCO)c(N)c1C#N	none
Cc1c(Cl)ccc(S(=O)(=O)NCCN2CCOCC2)c1Cl	none
O=C(c1ccc(CN2CCc3ccccc3C2)cc1)N1CCN(c2ccccc2F)CC1	Chlamy TAG active
COc1ccc(CCNC(=O)CSc2ncnc3sc4c(c23)CCCC4)cc1	none
COc1cc(/C=C(\C#N)c2nc(-c3ccccc3)cs2)ccc1O	none
CC(=O)Nc1ccc(Br)cc1C(NCC(=O)NN)c1ccccc1 (stereo unspecified)	none
COc1cc([N+](=O)[O-])ccc1-c1ccc(C(=O)Nc2cccnc2)o1	none
COc1ccccc1CNC(=O)CN(c1ccc(F)cc1)S(C)(=O)=O	none
CCOc1c(Cl)cc(C(=O)Nc2cccc([N+](=O)[O-])c2)cc1Cl	Chlamy TAG active
COc1ccc(N2CCN(Cc3cccs3)CC2)cc1	none
CCN(CC)S(=O)(=O)c1ccc(NC(=O)C2CCCCC2)cc1	none
CN(CC(=O)Nc1ccc(C(N)=O)cc1)S(=O)(=O)c1ccc(Br)cc1	none
CCN1CCN(C2CCC(C)CC2)CC1 (stereo unspecified)	Chlamy TAG active
CN(C(=O)c1ccc(C(C)(C)C)cc1)C1CCS(=O)(=O)C1 (stereo unspecified)	none
Cc1ccc(C(=O)NCC(O)c2ccccc2)cc1 (stereo unspecified)	none
O=C(NCC12CC3CC(CC(C3)C1)C2)NC1CCCCC1	none
COc1ccc(CN2CCC(C(=O)N3CCN(c4cccc(C)c4C)CC3)CC2)cc1	none
Cc1ccc(C(=O)Nc2cccc(-c3nc4ncccc4o3)c2C)cc1[N+](=O)[O-]	none
Cc1ccc(C)c(N2CCN(Cc3ccc(C)s3)CC2)c1	none
COc1ccc(NS(=O)(=O)c2ccc(OC)c(OC)c2)c(OC)c1	none
C=CCn1c(SCC(=O)O)nnc1-c1ccc(OC)cc1	none
O=[N+]([O-])c1ccc2onc(-c3ccccc3)c2c1	none
COc1ccc(Br)cc1C1CC(=O)Nc2cc(C)c(C)cc21 (stereo unspecified)	none
O=C(O)CNC(=O)NC12CC3CC(CC(C3)C1)C2	none
COc1cc(C2C(C(=O)Nc3ccc(F)cc3)=C(C)NC3=C2C(=O)CCC3)ccc1O (stereo unspecified)	none
CNCC(=O)NCC12CC3CC(CC(C3)C1)C2	none
CN1CCN(CCOc2ccc(C(C)(C)c3ccccc3)cc2)CC1	Chlamy TAG active
CN1CCN(CCCOc2ccc(C(C)(C)c3ccccc3)cc2)CC1	none
Cc1c(C(=O)Nc2ccc3c(c2)OCCO3)cccc1[N+](=O)[O-]	none
O=C(CN1CCCCC1)NC12CC3CC(CC(C3)C1)C2	Chlamy TAG active
CN1CCC(N(C)Cc2cc(F)ccc2F)CC1	none
CC(C(=O)NCc1ccc(Cl)cc1)N(c1ccccc1)S(C)(=O)=O (stereo unspecified)	Chlamy TAG active
Oc1ccccc1CN1CCCCCCC1	none
COc1ccccc1N1CCN(c2ccc([N+](=O)[O-])c(C(=O)O)c2)CC1	none
CN(C)C(=O)CSc1nnc(-c2ccc(Cl)cc2Cl)n1N	none
Cc1ccc(C(=O)Nc2ccccc2C(=O)NC(C)C)cc1[N+](=O)[O-]	Chlamy TAG active
COc1ccccc1OCC(=O)Nc1ccc(OCC(=O)O)cc1	none
c1ccc(CN2CCC(N3CCN(Cc4ccco4)CC3)CC2)cc1	none
COc1cccc(N2C(=O)CC(N3CCN(c4ccccc4)CC3)C2=O)c1 (stereo unspecified)	none
CCC(CC)C(=O)Nc1ccc(C(=O)Nc2nccs2)cc1	Chlamy TAG active
COc1cc([N+](=O)[O-])ccc1NC(=O)c1c(F)c(F)c(F)c(F)c1F	Chlamy TAG active
CC1CCC(N2CCN(c3ncccn3)CC2)C1 (stereo unspecified)	none
O=C1c2ccccc2C(=O)N1c1nc(-c2ccccc2)cs1	none
CCCCc1nc2ccccc2c(NC(=O)CN2CCCCC2)c1CCC	none
C/C=C(\C)CN(C)CCN(C)C	none
Cc1ccc(OCC(=O)Nc2cccc([N+](=O)[O-])c2C)c(Br)c1	none
CN(C)C1=C(Nc2cccc(Cl)c2)C(=O)c2ccccc2C1=O	none
Cc1ccc(S(=O)(=O)c2ccc(C)cc2)cc1	none
Cc1cccc(N2CCN(C(=O)C3CCN(CC4CCCCC4)CC3)CC2)c1C	Chlamy TAG active
CC(CCc1ccccc1)NC(=O)c1ccc2c(c1)OCO2 (stereo unspecified)	none
CCN(CC)C(=O)C1CCCN(Cc2ccc(C)cc2)C1 (stereo unspecified)	none
Cc1c(NC(=O)c2c(O)c3ccccc3n(C)c2=O)c(=O)n(-c2ccccc2)n1C	none
Cc1ccc(C)c(NC(=O)C2C3CC/C=C\CCC32)c1 (stereo unspecified)	none
c1ccc(OCCCN2CCOCC2)cc1	none
Cc1cc(C)c(S(=O)(=O)N2CCN(C)CC2)cc1Br	Chlamy TAG active
Cc1c(NC(=O)c2ccccc2-c2ccccc2C(=O)O)c(=O)n(-c2ccccc2)n1C	none
CCC(C)c1ccccc1OCCOCCN1CCOCC1 (stereo unspecified)	Chlamy TAG active
CN(C)c1ccc(NC(=O)Nc2ccc3nc(-c4ccccn4)c(-c4ccccn4)nc3c2)cc1	Chlamy TAG active
CC(C)(C)c1ccc(OCC(O)CN)cc1 (stereo unspecified)	none
C=C(C)CN(CC)C1CCN(Cc2ccccc2)CC1	none
CCC(C)c1ccc(OCCCN2CCN(C)CC2)cc1 (stereo unspecified)	Chlamy TAG active
